This note sets out measurements from ChEMBL document CHEMBL4513216, “Probing the Open Global Health Chemical Diversity Library for Multistage-Active Starting Points for Next-Generation Antimalarials” (ACS Infect Dis, 2020).

Hit rate of the full screen: of about 69,000 compounds, about 8,600 (12%) showed an effect of 50% or more. The sample as a whole holds a higher share of strong results than the screen did.

The experiment concerns Plasmodium berghei. The experiment is described as follows: Screen against P. berghei liver stage (PbLuc), transformed with Luciferase, at 10uM. In kind it is functional, HepG2. Conditions: tested at 10 uM.
`COc1cc2c(cc1CNC(=O)Cc1ccc(C)nc1)OC(C)C2` (configuration not stated): the INHIBITION was determined as -25.3%.

Take `c1ccc2c(c1)CC(N1CCCN(Cc3cccc4nonc34)CC1)C2`: the INHIBITION was 49%.

Consider `Cc1cc(C)n2c(CCCNS(=O)(=O)c3ccc(F)cc3)nnc2n1`, for which the INHIBITION was 15.4%.

Take `Cn1cc(C(=O)N2CCCC(c3cc(O)n(C)n3)C2)cn1` (configuration not stated): the INHIBITION is recorded as 19.6%.

Turning to `CN1CCOC(CN(C(=O)COc2ccccc2)c2nccs2)C1` (configuration not stated), the INHIBITION is reported as -2.53%.

For the molecule `NC(=O)N1CCCC(C(=O)Nc2cccc(Cl)c2)C1` (configuration not stated), the INHIBITION amounted to 37.5%.

In the case of `Cn1cc(CN(Cc2ccccc2)CC(O)c2cccs2)cn1` (configuration not stated), the INHIBITION is recorded as -58.4%.

As to `O=C(NC1CC2(CCN(CCO)CC2)c2ccccc21)c1ccno1` (configuration not stated), the INHIBITION is 49.7%.

Take `CN1CCN(CC(C)(C)C)CC1CCO` (configuration not stated): the INHIBITION is recorded as -1.26%.

Regarding `CC(C)Cc1nc(CN2CCN(CC(O)c3ccccc3)CC2)no1` (configuration not stated), the INHIBITION turned out to be 23.5%.

Take `Cc1nc(-c2ccccc2)sc1CSCCS(C)(=O)=O`: the INHIBITION is recorded as 20.1%.

As for `Cc1nc(C2CCCN(C(=O)COCc3ccccc3)C2)no1` (configuration not stated), the INHIBITION is recorded as 21.5%.

In the case of `Cc1cc(N(C)C)nc(C2(C)CCCN2C(=O)c2ccccc2)n1` (configuration not stated), the INHIBITION was found to be 15.9%.

Consider `COc1ncccc1CN1CCn2c(Cn3cncn3)cnc2C1`, for which the INHIBITION is 7.96%.

In the case of `CNc1ccnc(NCC(=O)Nc2cc(C)ccc2OC)n1`, the INHIBITION amounted to 53%.

As for `CCc1ccc(C(=O)O)cc1S(=O)(=O)Nc1ccc2c(c1)OCCO2`, the INHIBITION came out at 28%.

In the case of `Cc1[nH]nc(CCC(=O)NCC2COc3ccccc3C2)c1C` (configuration not stated), the INHIBITION is 13.7%.

On to `COc1ccc(-n2cccn2)c(CN2CCC3(CCCN(C)C3=O)C2)c1` (configuration not stated), for which the INHIBITION was determined as 43.9%.

For the molecule `O=C(Cn1ccc2ccccc21)NC[C@@H]1CCCN2CCCC[C@H]12`, the INHIBITION was 23.5%.

As for `Cn1ccc(-c2cc(C(=O)N3CCCCC3)c3ccccn23)n1`, the INHIBITION was 49.4%.

Regarding `O=C(CN(Cc1cccnc1)CC1CCCO1)Nc1ccc(F)cc1` (configuration not stated), the INHIBITION was 21.6%.

Turning to `Cc1nc(-c2ccccc2C(=O)O)cc(C2CCN(C(C)C)C2)n1` (configuration not stated), the INHIBITION was found to be 24.8%.

As to `CN1CCN(CCCN(C)S(=O)(=O)CC2CCCCC2)CC1`, the INHIBITION was determined as 54.4%.

For `CCc1csc(C2CCCN(C(=O)c3ccccn3)C2)n1` (configuration not stated), the INHIBITION is given as 14.1%.

In the case of `Cc1nccn1CCC(=O)N1CCC2(CCC(=O)N(CC3CC3)C2)CC1`, the INHIBITION came to 42.5%.

As for `CN(C)CCOCC1CN(CCN(C)C)Cc2ccnn2C1` (configuration not stated), the INHIBITION was -4.23%.

`c1cnc(OCc2nnc3n2CCN(CC2CCOCC2)C3)nc1`: the INHIBITION was determined as 6.66%.

With `c1cnc2c(c1)cc([C@H]1CCCO1)n2CCN1CCOCC1`, the INHIBITION is given as 30.1%.

Consider `CC(=O)c1cc(CC(=O)NCc2ccc(CN(C)C)cc2)cs1`, for which the INHIBITION is on record as 50.1%.

For `CN(C)c1ccc(CN(CC2CCCO2)C(=O)c2csnn2)cc1` (configuration not stated), the INHIBITION was determined as 11.8%.

As to `O=C(Nc1cc(CCC2CCN(CCO)CC2)ccn1)c1ccccn1`, the INHIBITION turned out to be 52.8%.

For the molecule `c1csc(CN2CC[C@H]3O[C@@H](COCC4CC4)CC[C@H]32)c1`, the INHIBITION stood at 73%.

Regarding `Cc1cn[nH]c1C1COCCN1S(=O)(=O)c1cn[nH]c1` (configuration not stated), the INHIBITION was 23.2%.

For `O=C(c1cnc(OCC(F)(F)F)c(Cl)c1)N1CCc2ccc(O)cc2C1`, the INHIBITION stood at 70.9%.

`CN(C)S(=O)(=O)c1ccc(=O)n(CC2CCCCO2)c1` (configuration not stated): the INHIBITION is on record as 4.52%.

For the molecule `Cc1nc(C)c(CN2CCOC[C@H](Oc3ccccc3)C2)s1`, the INHIBITION is on record as 71.4%.

Turning to `O=C1NCC[C@]12CN(Cc1ccoc1)C[C@H]2c1ccccc1`, the INHIBITION stood at -38.1%.

Take `O=C(c1ccnn1-c1ccc2ccccn12)N1CCOCC1`: the INHIBITION was determined as 13.1%.

For `CS(=O)(=O)c1ccc(-c2nc(C(=O)N3CCCC3)n3ccccc23)cc1`, the INHIBITION came out at -42.9%.

With `Cn1cc(CN2CC[C@H](O)[C@@H]2Cc2ccccc2)cn1`, the INHIBITION is on record as 17.1%.

On to `CC(C)(O)CN1CCN(C(=O)c2cnn(-c3ccccc3F)c2)CC1`, for which the INHIBITION is reported as 58.5%.

For the molecule `COC1COC2(CCN(S(=O)(=O)c3ccc(F)cc3)CC2)C1` (configuration not stated), the INHIBITION stood at 32.1%.

Turning to `COCCC1(C(=O)O)CCCN(c2cc(C)c3ccccc3n2)C1` (configuration not stated), the INHIBITION is recorded as 20.2%.

As for `O=C(Nc1cnccn1)[C@@H]1C[C@H]2OCC[C@H]2N(Cc2ccsc2)C1`, the INHIBITION was -38.9%.

`Cc1cc(=O)n2ncnc2n1CC(O)c1ccccc1F` (configuration not stated): the INHIBITION turned out to be 33%.

For the molecule `CN(C)C(=O)N1CCC2(CCCN(Cc3cnn(C)c3)C2)C1` (configuration not stated), the INHIBITION turned out to be 52.9%.

With `Cc1ccc(S(=O)(=O)N2C[C@H]3C[C@H](NC(=O)c4ccn(C)n4)[C@H]3C2)cc1`, the INHIBITION is on record as 38.7%.

On to `CC(Cn1cccn1)NC(=O)N1CCCN(Cc2cccs2)CC1` (configuration not stated), for which the INHIBITION is listed as 14.4%.

On to `O=C(CC1CCCC1)N1C[C@H](Oc2cccnc2)[C@H]2OCCC[C@H]21`, for which the INHIBITION is given as -24.5%.

On to `Cc1nc(-c2ccco2)ccc1C(=O)NCCCN1CCOCC1`, for which the INHIBITION is listed as 24.3%.

Take `CN(C)CCOc1ccc(N(C)S(=O)(=O)c2cnn(C)c2)cc1`: the INHIBITION is on record as 32.3%.

Take `Cc1ccc2cccc(Oc3nc(C)c(C(=O)O)s3)c2n1`: the INHIBITION is given as 12.7%.
